Source: PubChem BioAssay (several laboratories)
This is a sample that favours compounds with a hit; in the whole collection about 3.1% have one here.
GDH-TPI counter – GDH-TPI coupling enzyme inhibitors, primary screen, artefact control for M. tuberculosis FBA inhibitor project, biochemical, absorbance, full deck. GDH-TPI coupled enzyme counterscreen, NADH absorbance. AID 588335, 2011. inhibition, % at 4.8 µM. 360,000 tested, 1.2% active; in the data active = inhibition above about 30%;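 also: 0% = DMSO wells and 100% = wells lacking the enzyme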
Mtb BioA inh – M. tuberculosis BioA enzyme inhibitors, primary screen, biochemical, plate reader, single point, HTS | purified M. tuberculosis BioA enzyme | inhibition, % at 9.99 µM | 360,000 tested, 0.096% active | AID 602481, 2012; in the data active = inhibition above about 40%
3CLpro inhibitor – SARS-CoV 3CLpro protease inhibitors, primary screen, biochemical, quenched FRET; Replicase polyprotein 1ab (Severe acute respiratory syndrome coronavirus), P0C6X7; recombinant SARS-CoV 3CLpro, quenched FRET peptide cleavage; inhibition, % at 6 µM; 290,000 tested, 0.14% active; AID 1706, 2009; in the data active = inhibition above about 12%
Mtb FBA inh – Mtb FBA enzyme inhibitors, primary screen, biochemical, fluorescence, strain H37Rv | Fructose-bisphosphate aldolase (Mycobacterium tuberculosis (strain ATCC 25618 / H37Rv)), … | 360,000 tested, 2.3% active | inhibition, % at 1 µM | AID 588726, 2011 | purified M. tuberculosis FBA, fluorescence read-out; in the data active = inhibition above about 27%;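 also: 0% = vehicle and 100% = reference inhibitor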
Target sequence (P9WQA3 whole entry, looked up): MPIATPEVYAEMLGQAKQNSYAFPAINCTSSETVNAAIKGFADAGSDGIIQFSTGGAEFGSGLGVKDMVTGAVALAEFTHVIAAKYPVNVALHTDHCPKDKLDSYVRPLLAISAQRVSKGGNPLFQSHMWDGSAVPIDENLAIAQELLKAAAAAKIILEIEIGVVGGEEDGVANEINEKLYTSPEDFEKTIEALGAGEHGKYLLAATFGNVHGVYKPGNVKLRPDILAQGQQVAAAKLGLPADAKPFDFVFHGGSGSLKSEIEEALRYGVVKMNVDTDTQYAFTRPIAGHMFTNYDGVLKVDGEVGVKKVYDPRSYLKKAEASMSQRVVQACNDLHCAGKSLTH
FadD28 FP inh – inhibitors of FadD28 bisubstrate probe binding, primary screen, biochemical, fluorescence polarization, single point. Mycobacterium tuberculosis FadD28 fatty-acid-AMP ligase. inhibition, % at 12.5 µM. 360,000 tested, 0.22% active; in the data active = inhibition above about 8.5%, passing the limit was not always enough
Numbers without * were called inactive; . = no result given; + = active, no number.

SMILES	GDH-TPI counter	Mtb BioA inh	3CLpro inhibitor	Mtb FBA inh	FadD28 FP inh
Cc1ccc(S(=O)(=O)Nc2ccc3c(c2)CC(=O)N([C@@H](C)CO)C[C@H](C)[C@H](CN(C)CC2CCCCC2)O3)cc1	.	1	.	.	.
CN(C)c1ccc(/C=N/NC(=O)CCCCCNC(=O)c2ccccc2)cc1	58*	.	3	17	-2
COc1ccc2sc(-c3ccc(S(C)(=O)=O)cc3)c(C#CCO)c2c1	34*	0	.	21	-5
C[C@H](CO)N1C[C@H](C)[C@@H](CN(C)Cc2ccccc2C(=O)O)Oc2cc(-c3ccc(C(=O)N(C)C)cc3)ccc2S1(=O)=O	.	3	.	.	.
COc1ccc(Nc2cc(C(=O)NCc3ccco3)c3ccccc3n2)cc1	.	.	5	.	.
N#Cc1cccc(-c2ccc([C@H]3[C@H]4CN(C(=O)Nc5cccc(F)c5)CCCCN4[C@H]3CO)cc2)c1	.	-1	.	.	.
C[C@@H]1CN([C@@H](C)CO)C(=O)c2cc(C#CC3(O)CCCC3)cnc2O[C@H]1CN(C)C(=O)Cc1ccncc1	.	4	.	.	.
C[C@H]1CN([C@@H](C)CO)S(=O)(=O)c2ccc(-c3ccccc3)cc2O[C@H]1CN(C)Cc1ccccn1	.	2	.	.	.
CCOc1cc(/C=C/C(=O)c2ccc(O)cc2)ccc1OCC(=O)N(C)C	47*	1	2	-3	-4
COc1ccc(-c2nc(C#N)c(NCC3CCCO3)o2)cc1OC (configuration not stated)	14	1	2	180*	1
CO[C@@H]1CN(C)C(=O)c2ccc(NS(=O)(=O)c3ccccc3)cc2OC[C@H](C)N(C(=O)NC(C)C)C[C@@H]1C	.	-2	.	.	.
COc1cccc(/C=N/NC(=O)c2ccc(=O)[nH]n2)c1O	31*	-1	2	3	0
COc1ccc(-n2c(/C=C/c3ccc(O)cc3)nc3ccccc3c2=O)cc1	57*	2	-4	1	1
O=C(CN1CCOCC1)N[C@@H]1CC[C@H](CCNC(=O)Nc2cc(F)ccc2F)O[C@H]1CO	.	0	.	.	.
CSc1nc(NCCCO)c2c3c(sc2n1)CN(C)CC3	-1	.	2	176*	-4
Cc1noc(C)c1NC(=O)Nc1ccc2c(c1)C(=O)N([C@H](C)CO)C[C@H](C)[C@H](CN(C)CC1CC1)OCCCC[C@H](C)O2	.	0	.	.	.
COc1cccc(-c2c(-c3cc(OC)cc(OC)c3)n(C)c3ccc(-c4ccc(OC)nc4)cc23)c1	3	-1	.	1	-3
CCN(CC)c1ccc(NC(=O)c2ccco2)cc1	6	-1	0	-1	-4
Cc1nc2c(C)cccc2cc1C(=O)N/N=C/c1ccc(N(C)C)cc1	51*	-2	0	3	0
CCC(=O)Nc1ccc2c(c1)OC[C@@H](C)N(Cc1ccccn1)C[C@H](C)[C@H](OC)CN(C)C2=O	.	4	.	.	.
COc1cc(/C=N/NC(=O)c2cc(-c3ccccc3OC(C)C)nc3ccccc23)ccc1O	40*	.	3	-3	-6
COC(=O)c1ccc(Nc2nnc(-c3ccc(C)c(S(=O)(=O)NCC4CCCO4)c3)c3ccccc23)cc1 (configuration not stated)	23	0	10	0	-1
CN(C)c1ccc(/C=N/NC(=O)CNC(=O)c2ccc3c(c2)OCCO3)cc1	40*	.	3	24	0
O=C(CSc1nnc(CNc2ccc(Cl)cc2)o1)Nc1nc2c(s1)CCCC2	13	0	0	2	15*
O=C(C[C@H]1C[C@@H]2c3cc(NC(=O)CC4CC4)ccc3O[C@@H]2[C@@H](CO)O1)NCc1ccc2c(c1)OCO2	.	0	.	.	.
SMILES	GDH-TPI counter	Mtb BioA inh	3CLpro inhibitor	Mtb FBA inh	FadD28 FP inh
C[C@@H]1CN([C@H](C)CO)C(=O)c2cc(/C=C/c3ccccc3)cnc2O[C@H]1CN(C)Cc1cccnc1	.	10	.	.	.
COc1ccc(NC(=O)N(C)C[C@H]2Oc3ccc(NC(=O)Nc4ccc5c(c4)OCO5)cc3C(=O)N([C@@H](C)CO)C[C@@H]2C)cc1	.	0	.	.	.
O=C(CNC(=O)c1ccc2c(c1)OCCO2)N/N=C/c1ccc(O)cc1O	28	-1	0	0	-1
COc1cccc(/C=N/NC(=O)C(=O)N/N=C/c2cccc(OC)c2OC)c1OC	19	0	0	0	-2
CCOc1ccc(CCNS(=O)(=O)c2c(C)nc3scc(C)n3c2=O)cc1OCC	33*	-2	2	-1	0
Cc1ccnc(N/C=C(/NC(=O)c2ccccc2)C(=O)N/N=C\c2ccc(F)cc2)n1	54*	-1	6	2	-1
CC1OC23CCCCC2C(C#N)(C(=N)O3)C1(C#N)C#N (configuration not stated)	3	.	5	22	-2
C=CCn1cc(C(=O)OC)c(=O)c2cc(S(=O)(=O)N3CCC(C)CC3)ccc21	32*	3	-5	2	0
C[C@@H]1CN([C@@H](C)CO)C(=O)c2cc(NC(=O)NC3CCCCC3)ccc2O[C@H]1CN(C)C(=O)NC1CCCCC1	.	1	.	.	.
N#C/C(N=Nc1ccccc1O)=N\Nc1ccccc1O	13	-1	.	-1	9.4*
O=C(O)CCn1cc(/C=C\C(=O)c2ccc(Cl)cc2)c(-c2cccc(Br)c2)n1	38*	5	6	1	-15
CCCNC(=O)[C@H]1[C@H](CO)[C@H]2Cn3c(ccc(C4=CCCC4)c3=O)[C@@H]1N2C(=O)C1CC1	.	-2	.	.	.
Cc1cccc(N/C=C/C(=C(C#N)C#N)N(C)C)c1	9	.	-2	4	11*
N#C/C(=C/Nc1ccccc1)c1ccsc1	34*	1	1	-2	0
N[C@@H](Cc1cc(I)c(O)c(I)c1)C(=O)O	23	2	-2	1	10*
CCOC(=O)C1=C(C)NC(SC)=C(C#N)C1CC(C)C (configuration not stated)	32*	2	7	2	-2
Cn1cncc1C#Cc1ccc2cc(C(C)(C)O)oc(=O)c2c1	31*	0	.	14	-1
CC1(C)CC(=O)C(C=Nc2ccncc2)=C(O)C1	-6	-1	2	-2	-1
CCC1CCCN1Cn1cnc2c([nH]c3ccc(Cl)cc32)c1=O (configuration not stated)	11	1	6	4	-3
CNC(=S)N(CCO)Cc1cc2cc3c(cc2[nH]c1=O)OCCO3	12	0	-1	16	-1
Cc1sc2ncnc(N/N=C/c3ccccc3O)c2c1C	35*	-1	3	0	0
CC(=O)Nn1cnc2c(c1=O)C1(CCCCC1)Cc1ccccc1-2	-5	.	5	3	-3
Cc1cc(C)c(C#N)c(N2CCN(c3ccc(F)cc3)CC2)n1	-5	-2	0	-1	0
O=C1NC(=S)S/C1=C\c1cccc([N+](=O)[O-])c1	33*	1	.	-5	1
